Where a name gives a salt, the structure may show the parent alone. ± gives the standard deviation of the averaged measurements.

One assay has as its system E. coli TESEC Mtb DapB. Nature of the assay: growth (OD600 after 10 h); higher = more growth (less inhibition). The conditions noted are these: arabinose induction (level): High; compound 0.1 mM; raw OD600 reference: median of DMSO wells […], cell-free background 0.041. How it is done:
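TESEC E. coli strains in which the native enzyme is deleted and replaced by arabinose-inducible Mtb Asd, DapB, CysH or TrpD, each grown in its selective medium. Strains were screened against the Prestwick library at 0.1 mM and 1% DMSO in 384-well format at low and high arabinose induction. Growth is read as OD600 after 10 h in triplicate.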
On to `CCCCCC[C@H]1C(=O)O[C@H](C)[C@H](NC(=O)c2cccc(NC=O)c2O)C(=O)O[C@@H](C)[C@@H]1OC(=O)CC(C)C` [Antimycin A], for which the growth is 0.15 ± 0.018.

Compound `C=C1C[C@@H]2[C@H](CC[C@]3(C)C(=O)CC[C@@H]23)[C@@]2(C)C=CC(=O)C=C12` [Exemestane] showed a growth of 0.112 ± 0.0048.

`CC(C)(N)Cc1ccccc1` [Phentermine hydrochloride] gave a growth of 0.206 ± 0.021.

In turn, `O[C@@H]1CCCC[C@H]1N1CCC(c2ccccc2)CC1` [L(-)-vesamicol hydrochloride] yielded a growth of 0.194 ± 0.018.

Consider `C[C@]12CC[C@H](O)C[C@H]1CC[C@@H]1[C@@H]2CC[C@]2(C)[C@@H](C3=CC(=O)OC3)CC[C@]12O` [Digitoxigenin], for which the growth came out at 0.165 ± 0.0087.

`C[CH2][Hg][S]c1ccccc1C(=O)[O-].[Na+]` [Thimerosal] yielded a growth of 0.207 ± 0.019.

Consider `CCN(C(C)=O)c1cccc(-c2ccnc3c(C#N)cnn23)c1` [Zaleplon], for which the growth came to 0.179 ± 0.013.

Compound `CC(N)C(O)c1ccccc1` (stereo not given) [Phenylpropanolamine hydrochloride] registered a growth of 0.189 ± 0.009.

Compound `C[C@@H]1CC[C@H]2[C@@H](C)C(=O)O[C@@H]3O[C@@]4(C)CC[C@@H]1[C@]32OO4` [Artemisinin] came in with a growth of 0.179 ± 0.012.

Consider `C[C@]12C[C@H]3S[C@H]3C[C@@H]1CC[C@@H]1[C@@H]2CC[C@]2(C)[C@@H](O)CC[C@@H]12` [Epitiostanol], for which the growth turned out to be 0.203 ± 0.01.

On to `CC(=O)OCC1=C(C(=O)O)N2C(=O)[C@@H](N)[C@H]2SC1` [Cephalosporanic acid, 7-amino], for which the growth was determined as 0.187 ± 0.014.

On to `CC(=O)O[C@H]1C[C@H](O[C@H]2[C@@H](O)C[C@H](O[C@H]3[C@@H](O)C[C@H](O[C@H]4CC[C@@]5(C)[C@H](CC[C@@H]6[C@@H]5C[C@@H](O)[C@]5(C)[C@@H](C7=CC(=O)OC7)CC[C@]65O)C4)O[C@@H]3C)O[C@@H]2C)O[C@H](C)[C@H]1O[C@@H]1O[C@H](CO)[C@@H](O)[C@H](O)[C@H]1O` [Lanatoside C], for which the growth is 0.184 ± 0.021.

`CCNCC(O)c1cccc(O)c1` (stereo not given) [Etilefrine hydrochloride] had a growth of 0.205 ± 0.0026.

Turning to `CN1[C@@H]2CC[C@H]1C[C@@H](OC(=O)C(CO)c1ccccc1)C2` (stereo not given in full) [Atropine sulfate monohydrate], the growth came out at 0.199 ± 0.015.

As for `C[C@]12Cc3c[nH]nc3C[C@@H]1CC[C@@H]1[C@@H]2CC[C@@]2(C)[C@H]1CC[C@]2(C)O` [Stanozolol], the growth was found to be 0.219 ± 0.018.

`CC(O)(CS(=O)(=O)c1ccc(F)cc1)C(=O)Nc1ccc(C#N)c(C(F)(F)F)c1` (stereo not given) [Bicalutamide] returned a growth of 0.196 ± 0.015.

Compound `C[C@@]12N[C@@H](Cc3ccccc31)c1ccccc12` [(-)-MK 801 hydrogen maleate] returned a growth of 0.213 ± 0.036.

With `CCC1(C)CC(=O)NC(=O)C1` [Bemegride], the growth stood at 0.2 ± 0.0046.

As to `CCOC(=O)c1cncn1[C@H](C)c1ccccc1` [Etomidate], the growth was 0.225 ± 0.019.

`CNC(=O)Oc1ccc2c(c1)[C@]1(C)CCN(C)[C@@H]1N2C` [Eserine hemisulfate salt]: the growth was found to be 0.187 ± 0.015.

Still in this assay, the particulars now being: arabinose induction (level): Low; compound 0.1 mM; raw OD600 reference: median of DMSO wells 0.227, cell-free background 0.041.
`CCCCCC[C@H]1C(=O)O[C@H](C)[C@H](NC(=O)c2cccc(NC=O)c2O)C(=O)O[C@@H](C)[C@@H]1OC(=O)CC(C)C` [Antimycin A] came in with a growth of 0.278 ± 0.058.

As to `C=C1C[C@@H]2[C@H](CC[C@]3(C)C(=O)CC[C@@H]23)[C@@]2(C)C=CC(=O)C=C12` [Exemestane], the growth came out at 0.109 ± 0.0022.

`CC(C)(N)Cc1ccccc1` [Phentermine hydrochloride] returned a growth of 0.233 ± 0.014.

`O[C@@H]1CCCC[C@H]1N1CCC(c2ccccc2)CC1` [L(-)-vesamicol hydrochloride] yielded a growth of 0.201 ± 0.015.

In the case of `C[C@]12CC[C@H](O)C[C@H]1CC[C@@H]1[C@@H]2CC[C@]2(C)[C@@H](C3=CC(=O)OC3)CC[C@]12O` [Digitoxigenin], the growth was found to be 0.171 ± 0.003.

For the compound `C[CH2][Hg][S]c1ccccc1C(=O)[O-].[Na+]` [Thimerosal], the growth came to 0.214 ± 0.014.

Take `CCN(C(C)=O)c1cccc(-c2ccnc3c(C#N)cnn23)c1` [Zaleplon]: the growth was 0.201 ± 0.0029.

Compound `CC(N)C(O)c1ccccc1` (stereo not given) [Phenylpropanolamine hydrochloride] came in with a growth of 0.226 ± 0.025.

In the case of `C[C@@H]1CC[C@H]2[C@@H](C)C(=O)O[C@@H]3O[C@@]4(C)CC[C@@H]1[C@]32OO4` [Artemisinin], the growth came to 0.191 ± 0.0069.

As to `C[C@]12C[C@H]3S[C@H]3C[C@@H]1CC[C@@H]1[C@@H]2CC[C@]2(C)[C@@H](O)CC[C@@H]12` [Epitiostanol], the growth turned out to be 0.21 ± 0.029.

Consider `CC(=O)OCC1=C(C(=O)O)N2C(=O)[C@@H](N)[C@H]2SC1` [Cephalosporanic acid, 7-amino], for which the growth is 0.215 ± 0.0044.

On to `CC(=O)O[C@H]1C[C@H](O[C@H]2[C@@H](O)C[C@H](O[C@H]3[C@@H](O)C[C@H](O[C@H]4CC[C@@]5(C)[C@H](CC[C@@H]6[C@@H]5C[C@@H](O)[C@]5(C)[C@@H](C7=CC(=O)OC7)CC[C@]65O)C4)O[C@@H]3C)O[C@@H]2C)O[C@H](C)[C@H]1O[C@@H]1O[C@H](CO)[C@@H](O)[C@H](O)[C@H]1O` [Lanatoside C], for which the growth amounted to 0.233 ± 0.03.

Take `CCNCC(O)c1cccc(O)c1` (stereo not given) [Etilefrine hydrochloride]: the growth worked out at 0.224 ± 0.035.

Compound `CN1[C@@H]2CC[C@H]1C[C@@H](OC(=O)C(CO)c1ccccc1)C2` (stereo not given in full) [Atropine sulfate monohydrate] returned a growth of 0.247 ± 0.019.

Turning to `C[C@]12Cc3c[nH]nc3C[C@@H]1CC[C@@H]1[C@@H]2CC[C@@]2(C)[C@H]1CC[C@]2(C)O` [Stanozolol], the growth amounted to 0.193 ± 0.0045.

`CC(O)(CS(=O)(=O)c1ccc(F)cc1)C(=O)Nc1ccc(C#N)c(C(F)(F)F)c1` (stereo not given) [Bicalutamide]: the growth was 0.236 ± 0.021.

Turning to `C[C@@]12N[C@@H](Cc3ccccc31)c1ccccc12` [(-)-MK 801 hydrogen maleate], the growth was determined as 0.221 ± 0.018.

For `CCC1(C)CC(=O)NC(=O)C1` [Bemegride], the growth was 0.23 ± 0.013.

For `CCOC(=O)c1cncn1[C@H](C)c1ccccc1` [Etomidate], the growth is 0.228 ± 0.013.

The compound `CNC(=O)Oc1ccc2c(c1)[C@]1(C)CCN(C)[C@@H]1N2C` [Eserine hemisulfate salt] registered a growth of 0.206 ± 0.0057.

For the origin of these results see the supplement of paper PMC9262897, “Low-cost anti-mycobacterial drug discovery using engineered E. coli” (Nature Communications, 2022).
